TDP1 cell noCPT – qHTS for Inhibitors of human tyrosyl-DNA phosphodiesterase 1 (TDP1): qHTS in cells in absence of CPT | actives 15% (n = 420,000) | Potency, µM (titrated, usually from 46.2 µM), for inactives: at the highest dose activity change, negative = growth inhibition, usual class: inhibitors | DT40 Tdp1-/- hTDP1 cells, no CPT, ATP luminescence, 48 h | AID 686978, 2013; note: potency is the fitted concentration of half-maximal effect; nearly all actives have a fitted effect of over 55% in size
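Stably hTDP1-transfected Tdp1-null chicken DT40 cells were treated with library compounds minus camptothecin and grown for at least 48 hr at 37 °C, after which cellular ATP was quantified by luminescence.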
LDHA inh – LDHA (human) enzyme inhibition | P00338 | purified LDHA, NADH/diaphorase-resazurin fluorescence; active compounds read low | activity change, % (values are at about 110 or 230 µM) | actives 0.15% (n = 480,000) | AID 1347041; in the data active = activity change below about -30%; inconclusive = mostly about -25% to -30%;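 note: plate controls were DMSO wells for no effect and wells without enzyme for full effect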
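Resorufin fluorescence (ex540/em590), read at 0 and 20 min after diaphorase/resazurin addition, reports the NADH left after a 5 min room-temperature reaction of 2 nM human LDH5 with 0.06 mM NADH and 0.2 mM pyruvate.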
VP16 counter – inhibits Gal4-VP16 luciferase reporter, ROR gamma counter-screen. Drosophila S2 Gal4-VP16 UAS-luciferase, luminescence, 20 h. Potency, µM (highest dose often 53.6 µM), inactives show at the highest dose activity, negative = inhibition, most hits filed as inhibitors. actives 3.5% (n = 310,000);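 note: Gal4-VP16 expression switched on by copper sulfate through the metallothionein promoter; potency is the fitted concentration of half-maximal effect; nearly all actives have a fitted effect of over 50% in size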
DT40 TDP1 CPT – growth inhibition of DT40 Tdp1-/-;hTDP1 cells with camptothecin (screen for TDP1 inhibitors) | chicken DT40 Tdp1-/-;hTDP1 cells + 20 nM CPT, ATP luminescence, 48 h | Potency, µM (series often up to 46.2 µM), for the others: at the top dose activity change, negative = growth inhibition, actives largely listed as inhibitors | actives 12% (n = 420,000) | AID 686979; note: potency is the fitted concentration of half-maximal effect; nearly all actives have a fitted effect of over 55% in size
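Cell growth measured by CellTiter-Glo luminescence after a minimum 48 h, 37 C compound exposure with 20 nM CPT in Tdp1-knockout DT40 cells stably expressing hTDP1, seeded 400/well; qHTS titration format.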
RORgamma inh – inhibitors of mouse ROR gamma transcriptional activity; Drosophila S2 Gal4-RORgamma UAS-luciferase reporter, 20 h; Potency, µM (top dose mostly 53.6 µM), for the others: top-dose activity change, negative = inhibition, hits mostly inhibitors; actives 5.4% (n = 310,000); note: potency is the fitted concentration of half-maximal effect; nearly all actives have a fitted effect of over 60% in size
Target sequence (P51450 whole entry, looked up, the tested form may be a part): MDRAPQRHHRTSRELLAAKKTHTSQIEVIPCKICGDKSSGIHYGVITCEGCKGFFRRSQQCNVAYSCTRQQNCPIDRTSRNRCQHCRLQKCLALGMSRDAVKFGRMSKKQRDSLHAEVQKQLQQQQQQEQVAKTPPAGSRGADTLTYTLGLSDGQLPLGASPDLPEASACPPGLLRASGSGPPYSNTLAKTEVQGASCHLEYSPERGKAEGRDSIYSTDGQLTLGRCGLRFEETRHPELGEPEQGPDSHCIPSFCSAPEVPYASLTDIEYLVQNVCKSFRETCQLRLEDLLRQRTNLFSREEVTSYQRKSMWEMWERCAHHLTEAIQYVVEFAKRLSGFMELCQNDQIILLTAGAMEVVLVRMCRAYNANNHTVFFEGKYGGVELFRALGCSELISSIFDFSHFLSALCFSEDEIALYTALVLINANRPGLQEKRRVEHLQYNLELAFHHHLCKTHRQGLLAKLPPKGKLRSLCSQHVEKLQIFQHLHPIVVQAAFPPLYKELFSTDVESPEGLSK
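ROR gamma transcriptional activity was tracked as Gal4-UAS luciferase output in stably transfected Drosophila Schneider cells, with compound added 1 hr before 700 uM copper sulfate induction and a 20 hr ambient-temperature incubation.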
IL-1B inflam inh – blocks inflammasome-driven IL-1 beta release. THP-1 LPS/ATP IL-1B secretion, AlphaLISA, 16 h; active compounds read low. activity change, % at 57.5 µM. actives 4.7% (n = 360,000). AID 743279; in the data active = activity change below about -50%; inconclusive = mostly about -30% to -49%
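Secreted IL-1B measured by AlphaLISA bead assay after 16 h compound exposure of THP-1 cells; compounds (final up to 57.5 uM) added 1 h before LPS (250 ng/mL) and ATP (1.25 mM) stimulation; lower signal means less secretion.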
Starred values were filed as active, the others as inactive; u = inconclusive; x = no result given; [ ] = remark or other dose. Most compounds without a hit are left out; they make up all but 18% or so of the library. Unless noted, calls come from the whole dose curve; as a rule, active = well fitted curve in the direction sought with a large enough effect; inconclusive = small, poorly fitted or top-dose-only effect, or another doubt; inactive = no such curve, though single readings can be large; an effect the other way counts as inactive or inconclusive. Unless noted, % is set by controls: 0 for no effect and ±100 for the full control effect.

SMILES | TDP1 cell noCPT | LDHA inh | VP16 counter | DT40 TDP1 CPT | RORgamma inh | IL-1B inflam inh
COc1cc(CN2CCN(Cc3ccccc3C)CC2)cc(OC)c1O | x | 49 | x | x | x | x
CN(CC(=O)NC1(C)CCS(=O)(=O)C1)Cc1ccc(Cl)c(Cl)c1 (stereo unspecified) | x | 5 | x | x | x | x
CSc1ccc(S(=O)(=O)Nc2ccc3c(c2)NC(=O)CC3)cc1 | 23µM* | -1 | u | u | -6% | 16
COc1ccc(CN2CCN(C(=O)C3CCC(CNS(=O)(=O)c4ccc(C)cc4)CC3)CC2)c(OC)c1OC (stereo unspecified) | 21µM* | -18 | -1% | u | 29% | -12
CN(C)c1ccc(/C=N/NC(=O)CNC(=O)c2ccncc2)cc1 | 12% | 1 | 6% | -15% | u | 31
CC(C)C(=O)Nc1ccc(-c2nc3cccnc3o2)cc1 | -12% | -3 | u | 10% | 43% | -18
CCc1ccc(CNc2ccc3c(c2)ncn3CC)cc1 | u | 16 | u | u | -41% | -57*
CC(Oc1ccc(-c2ccccc2)cc1Cl)C(N)=O (stereo unspecified) | x | 4 | x | x | x | x
CCOC(=O)N1CCN(c2ccc(C(C)=O)cc2F)CC1 | -5% | -4 | -5% | -19% | u | -5
Cc1ccc(O)c(C(=O)/C=C/c2ccc3c(c2)OCCO3)c1 | 16µM* | -1 | 7% | 16µM* | u | -52*
CC(C)C1(C)NC(c2ccc3c(c2)OCO3)=CC(c2ccccc2O)N1 (stereo unspecified) | 13µM* | 4 | x | u | x | x
COc1ccc(NC2=CC(=O)CC(c3ccccc3)C2)c(OC)c1 (stereo unspecified) | 3.3µM* | -1 | -4% | 4.1µM* | u | -11
CCc1ccc(/C=N/NC(=O)c2ccccn2)cc1 | u | -2 | u | 0% | 10µM* | -28
CC(C)OCc1c(C(=O)OC/C(O)=C(\C#N)c2nc3ccccc3[nH]2)oc2ccccc12 | u | 5 | -21% | 11% | -40% | 21
Cc1ccc(-c2noc(CSc3nnc(C)n3-c3ccc(F)cc3)n2)cc1 | -18% | 1 | x | -18% | x | x
Cc1ccc2c(c1)[C@H]1[C@H](CO2)[C@H](c2ccccc2)[C@]2(C)C(=O)N(Cc3ccc(F)cc3)CC(=O)N12 | 21µM* | 1 | x | u | x | u
COc1ccc(C2CC(c3ccc4ccccc4c3)=NN2C(=O)COC(=O)C2CCC(=O)N2)cc1 (stereo unspecified) | u | -5 | 3% | 16µM* | 2% | -69*
Cc1cc(N/N=C/c2cccc(Br)c2)nc2ccccc12 | -25% | -8 | u | -22% | 11µM* | -11
CC(C)(C)C(=O)Nc1ccc(C(=O)OC2CCCCC2)cc1 | 21µM* | 0 | 11% | 26µM* | 35% | -30
NCCN1C(=O)c2ccccc2C1(O)c1ccc(Cl)cc1 (stereo unspecified) | 13µM* | -7 | x | u | x | -27
CCOc1ccccc1NC(=O)c1cc2c(s1)-c1ccc(Cl)cc1S(=O)(=O)C2 | x | 2 | x | x | x | x
CCN(CC)CCOc1ccc(/C(=C(/Cl)c2ccccc2)c2ccccc2)cc1 | 23µM* | 3 | u | 23µM* | u | u
COc1ccc(C2C(=O)N(C3CCCCCC3)CC(=O)N2CCc2ccccc2)cc1 (stereo unspecified) | u | -7 | x | u | x | x
Cc1ccc(I)c(C(=O)NC(C)(C)C)c1 | x | 10 | x | x | x | x
Cc1ccc(C2=CC(c3c(F)cccc3Cl)n3ncnc3N2)cc1 (stereo unspecified) | x | 6 | x | x | x | x
SMILES | TDP1 cell noCPT | LDHA inh | VP16 counter | DT40 TDP1 CPT | RORgamma inh | IL-1B inflam inh
C=CCn1c(=O)/c(=C/c2ccc(Cl)cc2)s/c1=C(/C#N)c1nnc2n1CCCCC2 | u | 5 | -10% | u | -14% | -72*
COc1ccc(CNC(=O)Nc2ccc(Br)c(C)c2)cn1 | x | 0 | x | x | x | x
O/N=C/c1ccccc1I | x | 0 | x | x | x | x
COc1ccc(CCNC(=O)c2cc3c(=O)n4cccc(C)c4nc3n(Cc3ccncc3)c2=N)cc1 | x | x | 0% | x | -43% | x
CCOc1ccc(C(=O)Nc2ccc3oc(=O)ccc3c2)cc1OC | x | 0 | x | x | x | x
COc1cc2c(cc1OC)C(C(=O)c1ccc(OC)c(OC)c1O)=NCC2 | -24%[9.04 µM] | x | -9% | -14%[9.04 µM] | 0% | x
COc1cccc(NC(=O)CN(C)C(C)C(=O)NC(C)c2ccc(Cl)cc2Cl)c1 (stereo unspecified) | 18µM* | -3 | x | u | x | -8
COc1ccccc1CNC(=O)COC(=O)c1nn(CC(C)C)c(=O)c2ccccc12 | x | -4 | x | x | x | x
O=C(COc1ccc(Cl)cc1)NCc1nnc(SCC(=O)Nc2ccc(F)cc2F)o1 | 6% | 2 | 0%[10 µM] | 13µM* | 18% | -8
CCCCn1nc(C(=O)NCCC(=O)O)c2ccccc2c1=O | x | -4 | x | x | x | x
Cc1ccc(C)c(-c2nnc(NC(=O)c3ccc([N+](=O)[O-])o3)o2)c1 | 15µM* | 2 | x | 15µM* | x | -10
COC(=O)[C@@H]1CCCN1C(=O)c1cnn(-c2ncc3c(n2)-c2ccccc2CCC3)c1C1CC1 | 16µM* | x | x | u | x | x
CC(C)OC(=O)c1cccnc1N1CCN(c2cccc(Cl)c2)CC1 | 16µM* | 1 | 7%[10 µM] | u | 10% | 19
CC(C)(C)CN1CCN(Cc2nc(-c3ccc(F)cc3)cs2)CC1CCO (stereo unspecified) | 21µM* | -3 | -2% | 16µM* | 1%[1.91 µM] | -20
O=c1c2c3c(sc2n(CCN2CCCCC2)c(=O)n1Cc1ccco1)CCCCC3 | 18µM* | 8 | 0% | 13µM* | -3% | -20
COc1ccc(OC)c(NC(=S)N(CCc2c(C)[nH]c3ccccc23)Cc2cccs2)c1 | u | 1 | 8% | u | 8.9µM* | -10
O=C(O)c1cccc(N2C(=O)C=CC2=O)c1 | u | -3 | x | u | x | 0
CC(CNC(=O)Cc1n[nH]c(=O)c2ccccc12)(c1ccccc1)c1ccccc1 | x | -4 | x | x | x | x
Cc1ccnn1-c1ccc(C(=O)NCc2ccccc2CN2CCOCC2)cc1 | 18µM* | -6 | x | 21µM* | x | -17
O=C(c1ccc(Cl)cc1)N(c1ccccn1)C1CCCCC1 | 26µM* | -4 | -6% | -30% | -4% | -1

Screens (PubChem BioAssay)
